The nature of experiment [1]: NCI Yeast Anticancer Drug Screen. Data for the rad50 strain (AID 155).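 Also: 0% = growth of vehicle-only cultures of the same strain.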 Conditions: S. cerevisiae rad50 strain growth inhibition; at 50.0 µM; stronger effect = higher value. The procedure, abridged: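 Cells are treated with compound, grown, and their growth is then scored against vehicle-only cultures of the same repair-deficient yeast strain.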
Experiment [2] in a line: NCI Yeast Anticancer Drug Screen. Data for the mec2-1 strain (AID 157). Conditions: S. cerevisiae mec2-1 strain, at 50.0 µM, stronger effect = higher value. The procedure, abridged:
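Yeast mec2-1 mutant treated with compound. Readout: growth inhibition vs vehicle controls.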

Experiment [3] in a line: NCI Yeast Anticancer Drug Screen. Data for the sgs1 mgt1 strain (AID 161).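 Also: 0% = growth of cultures given vehicle only.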 The note with it: S. cerevisiae sgs1 mgt1 strain, at 50.0 µM, stronger effect = higher value. A digest of the protocol: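 Read-out: growth inhibition vs vehicle controls. Cells: mutant yeast strain deficient in DNA damage repair.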
The nature of experiment [4]: NCI Yeast Anticancer Drug Screen. Data for the cln2 rad14 strain (AID 165).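 Also: 0% = growth equal to vehicle treated cultures.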 The note with it: S. cerevisiae cln2 rad14 strain, at 50.0 µM, stronger effect = higher value. The procedure, abridged: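 cln2 rad14 yeast strain; compound exposure; growth inhibition read vs vehicle controls.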
Experiment [5] in a line: NCI Yeast Anticancer Drug Screen. Data for the bub3 strain (AID 167). Conditions: S. cerevisiae bub3 mutant strain, at 50.0 µM, stronger effect = higher value. A digest of the protocol: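 Part of a panel of yeast mutants defective in DNA damage repair or cell cycle regulation. Each strain is grown with compound, and inhibition is calculated relative to solvent-treated cultures.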

Experiment [6] is described as follows: NCI Yeast Anticancer Drug Screen. Data for the mlh1 rad18 strain (AID 175). The note with it: S. cerevisiae mlh1 rad18 strain growth inhibition; at 50.0 µM; stronger effect = higher value. The procedure, abridged: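 Yeast w/ defined DNA-repair lesions; compound exposure; growth vs vehicle controls → % inhibition.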

The panel holds about 79,000 compounds, 15% with a hit somewhere; the sample as a whole holds those more often. Unmarked numbers belong to inactive results. The source made the active and inactive calls. Rule as the data show it: active = growth inhibition above about 70%; inactive = the rest.

For the molecule `CC(C)NC(=O)OCc1c(COC(=O)NC(C)C)c(-c2ccc(Cl)c(Cl)c2)n2c1SCC2`, the growth inhibition is 33.9% in experiment [1]; -7.95% in experiment [2]; 15.9% in experiment [3]; -1.35% in experiment [4]; 2.9% in experiment [5]; 52.9% in experiment [6].

`CCC(O)CC(CC)CO` (configuration not stated): the growth inhibition in experiment [1] was -4.1%; in experiment [2], -2.7%; in experiment [3], 4.4%; in experiment [4], -32.7%; in experiment [5], -12.2%; in experiment [6], -10.1%.

Consider `Cc1cc(N)ccc1-c1ccc(N)cc1C`, for which the growth inhibition is -3% in experiment [1]; -6.45% in experiment [2]; 4.45% in experiment [3]; -39% in experiment [4]; -23.1% in experiment [5]; 37.8% in experiment [6].

In the case of `CCOC(=O)/C(C#N)=C/c1cccc(C)c1`, the growth inhibition is -19.4% in experiment [1]; 22.8% in experiment [2]; -25.2% in experiment [3]; 13.3% in experiment [4]; 23.2% in experiment [5]; -6.55% in experiment [6].

Regarding `COc1ccccc1N1CCN(C(=S)Nc2ccccc2)CC1`, the growth inhibition was 32.3% in experiment [1]; -13.8% in experiment [2]; 0.8% in experiment [3]; -1.05% in experiment [4]; -2.7% in experiment [5]; 15.3% in experiment [6].

As to `COc1ccccc1N=Nc1c(O)ccc2cc(S(=O)(=O)O)ccc12`, the growth inhibition in experiment [1] is -14.7%; in experiment [2], 6.9%; in experiment [3], 6.75%; in experiment [4], 9.95%; in experiment [5], -2.75%; in experiment [6], -13.2%.

With `CC(=O)Nc1cccc(Cl)c1C`, the growth inhibition in experiment [1] is 17.6%; in experiment [2] it was 11.7%; in experiment [3], 1.35%; in experiment [4] it was 4.9%; in experiment [5], 8.85%; in experiment [6] it was -0.35%.

As for `COc1ccccc1C1OC2=Nc3cc(C)c(C)cc3NC2C1=O` (configuration not stated), the growth inhibition in experiment [1] was 11.1%; in experiment [2], -9.95%; in experiment [3], -1.95%; in experiment [4], -9.25%; in experiment [5] it was -21.1%; in experiment [6] it was 5.95%.

On to `[O-][N+](=Nc1cccc(Cl)c1)c1cccc(Cl)c1`, for which the growth inhibition in experiment [1] is 19.7%; in experiment [2], -30.9%; in experiment [3], 24.9%; in experiment [4] it was 16.1%; in experiment [5], 21.2%; in experiment [6] it was 15.1%.

Regarding `C=CC(O)CCC` (configuration not stated), the growth inhibition in experiment [1] was -8.4%; in experiment [2], -41%; in experiment [3], -16.8%; in experiment [4] it was 1.3%; in experiment [5] it was -1.6%; in experiment [6] it was -2.7%.

As to `C/C=C/CC(C)C(O)C1C(=O)NC(CC)C(=O)N(C)CC(=O)N(C)C(CC(C)C)C(=O)NC(C(C)C)C(=O)N(C)C(CC(C)C)C(=O)NC(C)C(=O)NC(C)C(=O)N(C)C(CC(C)C)C(=O)N(C)C(CC(C)C)C(=O)N(C)C(C(C)C)C(=O)N1C` (configuration not stated), the growth inhibition was 17.3% in experiment [1]; 8.3% in experiment [2]; -5.45% in experiment [3]; 25.6% in experiment [4]; 22.7% in experiment [5]; 18.1% in experiment [6].

In the case of `COC(=O)c1ccc(NC(=O)CCl)cc1`, the growth inhibition is 44.8% in experiment [1]; 37% in experiment [2]; 50% in experiment [3]; 49% in experiment [4]; 32.7% in experiment [5]; 45.5% in experiment [6].

`COS(=O)(=O)c1ccc(Br)cc1`: the growth inhibition in experiment [1] is -6%; in experiment [2], -23.4%; in experiment [3], -17.3%; in experiment [4] it was -60.8%; in experiment [5], 0.6%; in experiment [6] it was -26.2%.

Regarding `CC(C)OC(=O)c1cc(NC(=S)OC(C)C)ccc1Cl`, the growth inhibition in experiment [1] is 3.95%; in experiment [2], 10.2%; in experiment [3] it was 22.9%; in experiment [4] it was 15.3%; in experiment [5], 32.5%; in experiment [6], 85.1% (active).

In the case of `Cc1ccc(Cl)cc1N1C(=O)CC(Sc2ccccc2N)C1=O` (configuration not stated), the growth inhibition in experiment [1] was 21.9%; in experiment [2], -2.8%; in experiment [3], 28.4%; in experiment [4], 8.65%; in experiment [5], 30.8%; in experiment [6], 20.2%.

Take `CCn1c(=O)n(C)c2c(=O)n(C)c(=O)n(C)c21`: the growth inhibition in experiment [1] was 21.6%; in experiment [2], -3.8%; in experiment [3], -13.3%; in experiment [4], 1%; in experiment [5] it was 1.4%; in experiment [6], 2.2%.

With `CC(C)C1CCCCC1O` (configuration not stated), the growth inhibition was -9.15% in experiment [1]; -9.1% in experiment [2]; -11.5% in experiment [3]; -35.5% in experiment [4]; -1.4% in experiment [5]; 6.8% in experiment [6].

Regarding `S=c1sc2ccccc2n1CN1CCCCC1`, the growth inhibition was 7.7% in experiment [1]; 14.8% in experiment [2]; 45% in experiment [3]; 10.6% in experiment [4]; 25.3% in experiment [5]; 15.8% in experiment [6].

Consider `CCCCCCCO`, for which the growth inhibition is -11% in experiment [1]; -17.9% in experiment [2]; -28.8% in experiment [3]; 2.25% in experiment [4]; -14.7% in experiment [5]; -11.9% in experiment [6].

For the molecule `CCOC(=O)CSc1c([N+](=O)[O-])ncn1C`, the growth inhibition in experiment [1] was 4.9%; in experiment [2] it was 0.5%; in experiment [3], 8.75%; in experiment [4], 17.3%; in experiment [5], 8.75%; in experiment [6], -10.4%.

Regarding `O=[N+]([O-])c1cccc(N=Nc2ccc(O)cc2O)c1`, the growth inhibition is 30.6% in experiment [1]; -5.65% in experiment [2]; 65.5% in experiment [3]; 15.6% in experiment [4]; 4.2% in experiment [5]; 20.6% in experiment [6].

Consider `O=C(/C(=N/O)c1ccccc1)c1ccccc1`, for which the growth inhibition is 7.4% in experiment [1]; -21.6% in experiment [2]; 1.35% in experiment [3]; -25.5% in experiment [4]; 4.85% in experiment [5]; 12.2% in experiment [6].

Values taken from PubChem BioAssay (NCI).
